Results published in PubChem BioAssay (EPA / NIEHS).
Results filed as inconclusive are left out. The source made the active and inactive calls. The calls were made as follows: active = hit-call score of the fitted dose curve at least 0.9, where 1 is the maximum; inconclusive = response in the unintended direction; inactive = score below 0.9.

Molecular target: mouse Cholecystokinin, CCK1 Receptor (CCKA), Cckar (gene 12425) (UniProt O08786)
Assay: NVS_GPCR_mCCKAPeripheral: NovaScreen (NVS) G Protein-Coupled Receptor Assay for mouse Cholecystokinin, CCK1 Receptor (CCKA) (AID 2283285)
Procedure, shortened: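 Chemicals were first screened in duplicate at 25 uM, with those meeting threshold (e.g., 30% inhibition) retested in singleton concentration series to 50 uM maximum. Binding of radioligand to mouse pancreatic membranes was read after 2 h by filtration and scintillation counting.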

Sequence of mouse Cholecystokinin, CCK1 Receptor (CCKA), Cckar (gene 12425) (O08786 whole entry, looked up): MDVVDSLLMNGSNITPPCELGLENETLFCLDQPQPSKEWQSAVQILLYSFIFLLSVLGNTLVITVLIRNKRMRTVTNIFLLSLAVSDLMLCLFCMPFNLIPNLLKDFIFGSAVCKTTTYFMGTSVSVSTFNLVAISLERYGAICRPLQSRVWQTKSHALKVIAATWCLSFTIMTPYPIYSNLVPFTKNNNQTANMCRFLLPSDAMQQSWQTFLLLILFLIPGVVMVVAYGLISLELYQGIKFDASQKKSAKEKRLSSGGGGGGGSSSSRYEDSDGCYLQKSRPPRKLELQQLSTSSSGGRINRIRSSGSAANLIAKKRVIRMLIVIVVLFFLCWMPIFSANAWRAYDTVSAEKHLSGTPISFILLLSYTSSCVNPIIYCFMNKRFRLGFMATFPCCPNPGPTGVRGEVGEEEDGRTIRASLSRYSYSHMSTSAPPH

| SMILES | AC50 | outcome |
| --- | --- | --- |
| C=CCC1=C(C)[C@@H](OC(=O)[C@@H]2[C@@H](C=C(C)C)C2(C)C)CC1=O | 19.9 µM (active) |  |
| CO/C=C(/C(=O)OC)c1ccccc1Oc1cc(Oc2ccccc2C#N)ncn1 |  | inactive |
| C=CCC1=C(C)C(OC(=O)C2C(C=C(C)C)C2(C)C)CC1=O (stereo not drawn) | 25 µM (active) [middle of 4 runs] |  |
